Screening results from PubChem BioAssay.
The list is not random: actives were taken first. Their share in the collection is about 2.8%.
GASC-1 inh: blocks human GASC-1 demethylase activity; Q9H3R0; GST-JMJD2C(1-420) H3K9me3 demethylation, DELFIA europium; inhibition, % at 2.35 µM; 330,000 compounds, 0.069% hits; AID 2099;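 active = more than half of a compound's replicate wells show inhibition beyond 50%, single wells judged on their own value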;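 note: signal counts dimethyl H3K9 product captured on neutravidin plate; 0% = median of DMSO wells and 100% = 0.3 times that DMSO median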
NR1D1 modulator: modulators of human Rev-erb alpha DNA binding; 370,000 compounds, 0.79% hits; AID 1259318; Rev-erbα–FITC-DNA binding, fluorescence polarization, 90 min; activity, % at 10 µM;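 active = activity above about 14%, limit read from the data; passing the limit was not always enough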;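 note: 0% = DMSO wells with 35 nM protein and 100% = DMSO wells with 750 nM protein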
PP1 counter: blocks human PP1-alpha phosphatase, a PP5 counter-screen; P62136; purified PP1alpha, OMFP fluorescence; inhibition, % at 6.7 µM; 320,000 compounds, 0.9% hits; AID 2235;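 active = inhibition above the mean inhibition of all tested compounds plus 3 SD, computed separately for each screening campaign, cut at about 15% in these data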
Target sequence (P62136 whole entry, looked up): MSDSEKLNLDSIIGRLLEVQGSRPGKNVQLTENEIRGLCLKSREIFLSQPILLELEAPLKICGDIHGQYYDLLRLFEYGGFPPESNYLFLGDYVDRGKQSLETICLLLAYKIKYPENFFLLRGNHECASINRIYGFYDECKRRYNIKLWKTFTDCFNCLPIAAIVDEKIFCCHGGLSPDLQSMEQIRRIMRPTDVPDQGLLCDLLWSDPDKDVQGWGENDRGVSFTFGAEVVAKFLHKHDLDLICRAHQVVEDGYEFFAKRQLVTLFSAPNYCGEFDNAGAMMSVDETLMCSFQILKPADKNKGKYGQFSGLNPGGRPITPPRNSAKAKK
KLK7 zymogen act: activators of human kallikrein-7 zymogen. P49862. purified proKLK7, EDANS-DABCYL substrate fluorescence; 100% is mature enzyme control, 0% vehicle. activation, % at 7 µM. 370,000 compounds, 0.9% hits;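 active = activation above the mean of all tested compounds plus 3 SD, computed per campaign excluding outliers beyond control limits, cut at about 13% in these data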
PG9 Ab binder: PG9 antibody binding by small molecule. 360,000 compounds, 0.43% hits. inhibition, % at 6.7 µM. TR-FRET gp120-PG9 antibody binding; in the data active = inhibition above about 8.5%
PP5 inh: blocks human protein phosphatase 5 activity | AID 1987 | P53041 | purified PP5c, OMFP substrate fluorescence | 320,000 compounds, 0.18% hits | inhibition, % at 6.7 µM;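 active = inhibition above the campaign's mean inhibition across all tested compounds plus 3 SD, cut at about 9.5% in these data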;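 note: 0% = DMSO only and 100% = 100 µM cantharidin control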
PG9 bind confirm: PG9 antibody binding, confirmed | shares compounds with PG9 Ab binder | TR-FRET PG9 antibody binding, biochemical | inhibition, % at 6.7 µM | 1,500 compounds, 90% hits; in the data active = inhibition above about 9%
PGV04 Ab binding: counter-screen for PG9 binders: binding control antibody PGV04. shares compounds with PG9 Ab binder. TR-FRET PGV04 antibody-gp120 binding, biochemical. inhibition, % at 6.7 µM. 1,500 compounds, 95% hits; in the data active = inhibition above about 9.5%
NR1D1 mod conf: Rev-erb alpha (human) modulation, hit confirmation; shares compounds with NR1D1 modulator; 3,000 compounds, 61% hits; Rev-erb alpha FITC-DNA binding, fluorescence polarization, 90 min; activation, % at 25 µM;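 active = activation at or above a set limit, or at least 3 SD above the negative control mean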;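 note: 0% = 35 nM protein with DMSO and 100% = 750 nM protein high control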
RORg DNA counter: RORgamma DNA-binding activity, dose-response counter-screen; purified RORgamma protein-FITC-DNA binding, fluorescence polarization; 910 compounds, 8% hits; AID 1259320; IC50, µM; shares compounds with NR1D1 modulator;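 active = Compounds whose fitted half-maximal concentration for disrupting protein-DNA binding is below 10 micromolar; the record names Rev-erb in its text, so the target is in doubt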
* = called active by the depositor.

What do the screens show for `CCOC(=O)c1c(C)nc(C)c(C(=O)OCC)c1-c1ccccc1`?
GASC-1 inh: -0.7; NR1D1 modulator: -3.6; PP1 counter: 1.8; PP5 inh: 0.5

How did CCCn1cnc2c(sc3nc4c(cc32)CSC(C)(C)C4)c1=O do in these assays?
GASC-1 inh: 12.8; NR1D1 modulator: -8.7; PP1 counter: -1.5; KLK7 zymogen act: 0.4; PG9 Ab binder: 0.2; PP5 inh: -0.8

How did O=C(Nc1ccc2c(c1)C(=O)NC2=O)c1cc(Cl)ccc1Cl do in these assays?
GASC-1 inh: -15.3; NR1D1 modulator: 144.3*; PP1 counter: -0.5; KLK7 zymogen act: -52.7; PG9 Ab binder: 9.5*; PP5 inh: -0.1; PG9 bind confirm: 10.1*; PGV04 Ab binding: 15.3*; NR1D1 mod conf: 120.8*; RORg DNA counter: >40

Results for OCC1COC(c2ccccc2)=N1 (stereo not drawn) ?
NR1D1 modulator: 2.3; KLK7 zymogen act: 0.2; PG9 Ab binder: 0.6

How did NS(=O)(=O)c1ccc(CCNC(=O)c2cc(-c3ccccn3)nc3ccc(Br)cc23)cc1 do in these assays?
GASC-1 inh: 6.2; NR1D1 modulator: 33.7*; PP1 counter: 9.4; KLK7 zymogen act: -0.1; PG9 Ab binder: 17.2*; PP5 inh: 2.6; PG9 bind confirm: 30.5*; PGV04 Ab binding: 63.2*; NR1D1 mod conf: 30.4*; RORg DNA counter: >40

How did N#Cc1ccc(-c2nc3ccc(Br)cn3c2Cc2ccccc2)cc1 do in these assays?
NR1D1 modulator: 21.9*; KLK7 zymogen act: -1.1; PG9 Ab binder: 10.4*; PG9 bind confirm: 14.0*; PGV04 Ab binding: 22.9*; NR1D1 mod conf: 14.3*

What do the screens show for `CCc1nonc1NC(=O)c1oc2cc(Br)ccc2c1C`?
GASC-1 inh: 2.0; NR1D1 modulator: 16.8*; PP1 counter: -11.8; KLK7 zymogen act: -0.3; PG9 Ab binder: 18.4*; PP5 inh: -1.9; PG9 bind confirm: 19.8*; PGV04 Ab binding: 38.1*; NR1D1 mod conf: 9.4

Results for Cc1cc(Br)cn2c(Cc3cccc(F)c3)c(-c3ccc(C#N)cc3)nc12 ?
NR1D1 modulator: 27.1*; KLK7 zymogen act: -2.5; PG9 Ab binder: 9.2*; PG9 bind confirm: 14.9*; PGV04 Ab binding: 21.5*; NR1D1 mod conf: 13.2*

What do the screens show for `O=C(N1CCOCC1)N1CC[C@H]2[C@H](CCCN2Cc2ccccc2)C1`?
NR1D1 modulator: 3.6; KLK7 zymogen act: -0.5

How did O=C(Nc1ccc2c(c1)C(=O)N(c1ccccc1)C2=O)c1cccs1 do in these assays?
GASC-1 inh: -13.1; NR1D1 modulator: 19.6*; PP1 counter: 2.8; KLK7 zymogen act: 0.0; PG9 Ab binder: 21.7*; PP5 inh: 2.7; PG9 bind confirm: 28.6*; PGV04 Ab binding: 40.4*; NR1D1 mod conf: -5.5

What do the screens show for `COCCNc1nc2sc3c(c2c(=O)n1Cc1ccco1)CCCCC3`?
GASC-1 inh: 3.1; NR1D1 modulator: 48.7*; PP1 counter: -0.1; KLK7 zymogen act: 0.1; PG9 Ab binder: 8.7*; PP5 inh: 2.8; PG9 bind confirm: 10.2*; PGV04 Ab binding: 11.0*; NR1D1 mod conf: 23.3*

Results for CCOc1ccc(/C=N/n2c(-c3n[nH]c4c3CCC4)n[nH]c2=S)cc1 ?
NR1D1 modulator: 11.2; KLK7 zymogen act: 0.5

What do the screens show for `Cc1cc(NC(=O)c2cc(-c3ccccn3)nc3ccc(Br)cc23)no1`?
GASC-1 inh: -24.4; NR1D1 modulator: 18.2*; PP1 counter: -3.4; KLK7 zymogen act: -0.2; PG9 Ab binder: 20.9*; PP5 inh: -0.4; PG9 bind confirm: 32.4*; PGV04 Ab binding: 67.1*; NR1D1 mod conf: 22.0*

How did COc1ncccc1C(=O)N1CCCC(N2CCN(c3ccc(F)cc3)CC2)C1 (stereo not drawn) do in these assays?
GASC-1 inh: -31.7; NR1D1 modulator: -0.2; PP1 counter: 2.6; KLK7 zymogen act: 0.1; PG9 Ab binder: -3.5; PP5 inh: -6.1
